Measurements published in PubChem BioAssay (NCATS).
Results filed as inconclusive are left out. Where a call stands in place of a potency, no number is given. Unmarked numbers belong to inactive results. The source made the active and inactive calls. Calls follow the shape of the dose curve; as a rule, active = well fitted inhibition curve with a large enough effect; inconclusive = small, poorly fitted or top-dose-only effect; inactive = flat fitted curve, though single readings scatter.

Assay: Primary qHTS for inhibitors of nuclear receptor binding SET domain protein 2 (NSD2) in an isogenic RCH-ACV NSD2 p.E1099K mutant (9B) (AID 1645876); also: nearly all actives have a fitted effect of over 70% in size
Conditions: RCH-ACV (leukaemia line) NSD2 E1099K (9B) viability, CellTiter-Glo, 72 h; series mostly up to 44.9 µM
With `CC(C)CC(=O)OC[C@@]1(O)C[C@@]23CC[C@H]4[C@@](C)(CCC[C@@]4(C)C(=O)O)[C@@H]2CC[C@@H]1C3` the Potency was “inactive”. For `C=C(C(=O)O)[C@@H]1CC[C@@]2(C)CC[C@@H](O)C(=C)C2C1` (some centres undefined), the Potency was “inactive”. In the case of `C=C1CCc2occ(C)c2[C@H]2[C@H]1[C@@]13O[C@@]1(C[C@@H](C)[C@H]3OC(C)=O)[C@H]1O[C@@]21C`, the Potency is reported as “inactive”. With `O=C(OC[C@H]1O[C@@H](Oc2ccccc2COC(=O)C2(O)C=CCCC2O)[C@H](O)[C@@H](O)[C@@H]1O)c1ccccc1` (some centres undefined) the Potency was “inactive”. In the case of `O=C(Nc1ccn(Cc2c(F)cccc2C(F)(F)F)n1)c1c(F)cccc1F`, the activity change, negative = viability loss is reported as -7.96% [at 9.23 µM]. For `NC1Nc2ccccc2C1(N)CC1NC(=O)C(Cc2ccccc2)NC(=O)C(Cc2ccccc2)NC1=O` (centres undefined), the Potency was “inactive”. In the case of `CC1(C)O[C@H]2CC(=O)OC[C@@]23C1=C(O)C(=O)[C@]1(C)C3CC[C@@]2(C)[C@H](c3ccoc3)OC(=O)[C@H]3O[C@]321` (some centres undefined), the Potency is reported as “inactive”. For `Cc1c(NC(=O)N2CCOCC2)ccc2c1c1ccccc1n2C(C)C`, the Potency was “inactive”. For `C=C(COC(=O)C(C)C)C1Oc2cc(C(C)=O)ccc2C1OC(=O)C(C)C` (centres undefined), the Potency was “inactive”. In the case of `COc1cc(/C=C/CO[C@@H]2O[C@H](CO)[C@@H](O)[C@H](O)[C@H]2O)cc(OC)c1O[C@@H]1O[C@H](CO)[C@@H](O)[C@H](O)[C@H]1O`, the Potency is reported as “inactive”. With `C=C1CCC2C(C)(C)CCC[C@]2(C)[C@H]1CC/C(C)=C/C(=O)O` (some centres undefined) the Potency was “inactive”. For `C/C(CO)=C1/CCC23COC(C2)C(O)(C(=O)O)CCC13` (centres undefined), the Potency was “inactive”. In the case of `CC(C)c1ccc2c(c1)C(O)CC1C(C)(CO)CCCC21C` (centres undefined), the Potency is reported as “inactive”. Molecule `COc1ccc(/C=C/C(=O)O[C@@H]2[C@@H](O[C@@H]3O[C@H](CO)[C@@H](O)[C@H](O)[C@H]3O)[C@@H](O)[C@H](O[C@H]3C4C=CO[C@@H](O[C@@H]5O[C@H](CO)[C@@H](O)[C@H](O)[C@H]5O)C4[C@@]4(CO)O[C@@H]34)O[C@H]2C)cc1` (some centres undefined) has an activity change, negative = viability loss of -15.4% [at 9.23 µM]. With `COc1cc(C(O)C2COC(c3ccc(OC4OC(CO)C(O)C(O)C4O)c(OC)c3)C2CO)ccc1O` (centres undefined) the Potency was “inactive”. For `C=CC(C)(O)C1CC2C3(C)CCCC(C)(C)C3C(O)C(O)C2(C)O1` (centres undefined), the Potency was “inactive”. With `CC(C)c1c(NC(=O)Nc2ccc(Cl)cc2)c(=O)n(-c2ccccc2)n1C` the Potency was “inactive”. With `C=C1C(O)C(O)C2(CC3C(C)=CCC4C(C)(C(=O)O)CCCC34C)OC2C1O` (centres undefined) the Potency was “inactive”. With `O=C(/C=C/c1ccc(O)c(O)c1)O[C@@H]1[C@@H](O)[C@H](OC2CCCCC2O)O[C@H](CO)[C@H]1O` (some centres undefined) the Potency was “inactive”. In the case of `COc1ccc(CCC(=O)O)c(O[C@@H]2O[C@H](CO)[C@@H](O)[C@H](O)[C@H]2O)c1`, the Potency is reported as “inactive”. Molecule `CC(=O)O[C@@H]1[C@H](O[C@@H]2OC[C@](O)(CO)[C@H]2O)[C@@H](O[C@@H]2O[C@@H](C)[C@H](O)[C@@H](O[C@@H]3O[C@H](CO)[C@@H](O)[C@H](O)[C@H]3O)[C@H]2O)[C@H](OC(=O)[C@]23CCC(C)(C)C[C@H]2C2=CCC4[C@@]5(C)C[C@H](O)[C@H](O[C@@H]6O[C@H](C(=O)O)[C@@H](O)[C@H](O)[C@H]6O)[C@@](C)(C(=O)O)C5CC[C@@]4(C)[C@]2(C)CC3)O[C@@H]1C` (some centres undefined) has an activity change, negative = viability loss of 4.2% [at 9.23 µM]. For `O=C(C[C@@H]1C(C(=O)O)=CO[C@@H](O[C@@H]2O[C@H](CO)[C@@H](O)[C@H](O)[C@H]2O)/C1=C\CO)OCCc1ccc(O)cc1`, the Potency was “inactive”. In the case of `C=C[C@@](C)(CCC=C(C)C)O[C@@H]1O[C@H](CO[C@@H]2OC[C@H](O)[C@H](O)[C@H]2O)[C@@H](O)[C@H](O)[C@H]1O`, the Potency is reported as “inactive”. In the case of `O=C(O)C1(c2ccc(-c3ccc(Cl)c(Cl)c3)c(F)c2)CC1`, the Potency is reported as “inactive”. For `O=C1NC(=O)/C(=C/c2cccc(C(F)(F)F)c2)S1`, the Potency was “inactive”. In the case of `NC(=O)c1ccc(F)c2c1C[C@@H](N(C1CCC1)C1CCC1)CO2`, the Potency is reported as “inactive”. For `COC(=O)c1ccccc1O[C@@H]1O[C@H](CO[C@@H]2OC[C@@H](O)[C@H](O)[C@H]2O)[C@@H](O)[C@H](O)[C@H]1O`, the Potency was “inactive”. With `CC1CCC2(C(=O)O)CCC3(C)C(=CCC4C5(C)CCC(O)C(C)(C(=O)O)C5CCC43C)C2C1(C)O` (centres undefined) the Potency was “inactive”. In the case of `COc1ccc(/C=C/C(N)=O)cc1OC`, the Potency is reported as “inactive”. For `CC(C)CC[C@@H](O)[C@](C)(O)[C@H]1CC[C@@]2(O)C3=CC(=O)[C@@H]4C[C@@H](O)[C@@H](O)C[C@]4(C)[C@H]3CC[C@]12C`, the Potency was “inactive”. With `C[C@@H]1O[C@@H](O[C@H]2[C@H](O[C@H]3[C@H](O[C@H]4CC[C@@]5(C)C(CC[C@]6(C)C5CC=C5[C@@H]7CC(C)(C)C[C@@H](O)[C@]7(C)CC[C@]56C)[C@@]4(C)CO)O[C@H](C(=O)O)[C@@H](O)[C@@H]3O)O[C@H](CO)[C@H](O)[C@@H]2O)[C@H](O)[C@H](O)[C@H]1O` (some centres undefined) the outcome was “inactive [at 9.23 µM]”. With `C[C@H]1[C@@H](O)[C@H](O)C2[C@]3(C)C([C@@H](O)[C@H]4OC(=O)[C@@H]1[C@@]24C)[C@](C)(O)C=C[C@H]3O[C@@H]1O[C@H](CO)[C@@H](O)[C@H](O)[C@H]1O` (some centres undefined) the Potency was “inactive”. In the case of `CC1(C)CC[C@]2(C(=O)O[C@@H]3O[C@H](CO)[C@@H](O)[C@H](O)[C@H]3O)CC[C@]3(C)C(=CCC4[C@@]5(C)CC[C@H](O[C@@H]6O[C@H](C(=O)O)[C@@H](O[C@@H]7O[C@H](CO)[C@@H](O)[C@H](O)[C@H]7O)[C@H](O)[C@H]6O)C(C)(C)C5CC[C@]43C)C2C1` (some centres undefined), the outcome is reported as “inactive [at 9.23 µM]”. For `C/C=C1\[C@H](O[C@@H]2O[C@H](CO)[C@@H](O)[C@H](O)[C@H]2O)OC=C(C(=O)O)[C@H]1CC(=O)OCCc1ccc(O)cc1`, the Potency was “inactive”. For `COC(=O)C1=COC(O[C@@H]2O[C@H](CO)[C@@H](O)[C@H](O)[C@H]2O)C2C(C)C(=O)CC12` (some centres undefined), the Potency was “inactive”. For `CC1(C)CC[C@]2(C(=O)O)[C@H](O)C[C@]3(C)C(=CCC4[C@@]5(C)CC[C@H](O[C@@H]6OC[C@@H](O)[C@H](O)[C@H]6O)[C@@](C)(C(=O)O)C5CC[C@]43C)[C@@H]2C1` (some centres undefined), the Potency was “inactive”. With `CC1CCC2(C(=O)OC3OC(CO)C(O)C(O)C3O)CCC3(C)C(=CCC4C5(C)CCC(O)C(C)(CO)C5CCC43C)C2C1(C)O` (centres undefined) the Potency was “inactive”. With `C[C@H]1[C@H](C)CC[C@]2(C(=O)O)CC[C@]3(C)C(=CCC4[C@@]5(C)C[C@@H](O)[C@H](O)C(C)(C)C5CC[C@]43C)[C@H]12` (some centres undefined) the Potency was “inactive”. In the case of `C[C@H]1[C@H](C)C[C@@H](C(=O)O)C2CC[C@]3(C)C(=CC[C@@H]4[C@@]5(C)CC[C@H](O)C(C)(C)[C@@H]5CC[C@]43C)[C@@H]21` (some centres undefined), the Potency is reported as “inactive”.
